Experimental data: PubChem BioAssay (NCI)
Compounds without any hit were thinned out: in the full panel of roughly 79,000, 15% have a hit. Unmarked numbers belong to inactive results. Calls of active or inactive are those of the source. Rule as the data show it: active = growth inhibition above about 70%; inactive = the rest.

How the values were obtained:
[1] = NCI Yeast Anticancer Drug Screen. Data for the rad50 strain (AID 155);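 also: 0% = growth of vehicle-only cultures of the same strain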; conditions: S. cerevisiae rad50 strain growth inhibition; at 50.0 µM; active compounds read high
Summary of the method: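 Vehicle-treated cultures provide the reference for the growth inhibition reported for compound-exposed, repair-deficient yeast.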

[2] = NCI Yeast Anticancer Drug Screen. Data for the mec2-1 strain (AID 157); conditions: S. cerevisiae mec2-1 strain, at 50.0 µM, active compounds read high
Summary of the method: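 Mutant yeast (mec2-1) grown with compound; growth inhibition relative to vehicle control reported.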

[3] = NCI Yeast Anticancer Drug Screen. Data for the sgs1 mgt1 strain (AID 161);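 also: 0% = growth of cultures given vehicle only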; conditions: S. cerevisiae sgs1 mgt1 strain, at 50.0 µM, active compounds read high
Summary of the method: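 Compounds are added to genetically altered yeast, and growth is compared with cultures given vehicle alone to give percent inhibition.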

[4] = NCI Yeast Anticancer Drug Screen. Data for the cln2 rad14 strain (AID 165);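 also: 0% = growth equal to vehicle treated cultures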; conditions: S. cerevisiae cln2 rad14 strain, at 50.0 µM, active compounds read high
Summary of the method: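 Readout is yeast growth inhibition versus vehicle-treated controls, using a strain with cln2 and rad14 alterations exposed to compound.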

[5] = NCI Yeast Anticancer Drug Screen. Data for the bub3 strain (AID 167); conditions: S. cerevisiae bub3 mutant strain, at 50.0 µM, active compounds read high
Summary of the method: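 Mutant yeast screening strain plus compound; vehicle-treated cultures serve as the 0% inhibition reference.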

[6] = NCI Yeast Anticancer Drug Screen. Data for the mlh1 rad18 strain (AID 175); conditions: S. cerevisiae mlh1 rad18 strain growth inhibition; at 50.0 µM; active compounds read high
Summary of the method: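 Genetically defined yeast (DNA repair-deficient) exposed to compounds; growth inhibition determined relative to vehicle.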

Structure (SMILES)	growth inhibition [1]	growth inhibition [2]	growth inhibition [3]	growth inhibition [4]	growth inhibition [5]	growth inhibition [6]
CCOC(=O)C(C(=O)OCC)C(NC(=O)Nc1cc(C(F)(F)F)ccc1OC)(C(F)(F)F)C(F)(F)F	23.1%	11.6%	11.4%	3.45%	21.6%	24.8%
CC(=O)OCC1OC(OC(C)=O)C(NS(=O)(=O)Cc2ccccc2)C(OC(C)=O)C1OC(C)=O (stereo not given)	10.5%	17.4%	13.7%	-1.35%	-1.2%	20.4%
Cc1ccnc2ccccc12	0.15%	1.55%	-1.6%	-3.2%	-2.15%	-11.4%
COc1cc(C(NC(N)=O)c2cc3c(cc2O)OCO3)cc(OC)c1O (stereo not given)	-1.4%	0.45%	-12.2%	-20.9%	12.4%	4.05%
N/N=C(\N)SCCCCCCS/C(N)=N/N	-10.8%	2.15%	24%	41.5%	39.9%	-5.2%
Nc1nc2c(c(-c3ccccc3Cl)n1)COC/C2=C\c1ccccc1Cl	15.7%	18.8%	54%	25.1%	41.1%	50%
COc1ccc(CCNC(=O)CC2CCN(C)CC2)cc1OC	-1.05%	-6.7%	10.2%	-7.4%	15.2%	-3.75%
COc1ccc(CSC(=S)Nc2cc(C)c(C)cc2Br)cc1	96.3% (active)	97.5% (active)	97.7% (active)	97.6% (active)	96.8% (active)	96.8% (active)
CC(=Nc1cc(Cl)cc(Cl)c1)c1ccncc1	-25.1%	-21.2%	-31.4%	-5.05%	16.4%	-49.8%
O=C1c2ccccc2-c2c1c1ccccc1c(=O)n2Cc1ccco1	16.1%	-29.2%	-2.8%	8.85%	-11.2%	-18.9%
COc1cc(C(=O)C(C)Br)cc(OC)c1OC (stereo not given)	3.1%	46.1%	64.9%	-23%	68.2%	62.4%
Cc1cccc(I)c1	-21.4%	-24.4%	-4.95%	-2.1%	-2.55%	17.2%
CC(C)(C)OC(=O)C1/C(=C/CO)CN1C(=O)OC(C)(C)C (stereo not given)	-17.9%	-36.2%	-12.2%	7.4%	-12.1%	-28.9%
CCCCC(CC)CN(CC(CC)CCCC)C1C=CCCC1 (stereo not given)	3.6%	-10.3%	7.9%	-36.8%	6.5%	2.7%
Fc1cccc(-c2nnc(-c3cccc4ccccc34)o2)c1	-8.65%	-1.8%	-0.5%	-49.8%	1.45%	-5.1%
CC(C)CCCC(C)C1CCC2C3CC=C4CC(OCCC(C)C)CCC4(C)C3CCC12C (stereo not given)	55.5%	66.7%	29.4%	84.3% (active)	98.1% (active)	90.4% (active)
Cc1cc2c(cc1C)-c1c(N)nc(N)nc1CC2	2.2%	9.95%	-8.6%	-29.2%	-15%	12.7%
COC1=C(C(=O)OC(C)(C)C)[C@]2(C)C(C(=O)OC(C)(C)C)C(OC)=C(C(=O)OC(C)(C)C)[C@]2(C)C1C(=O)OC(C)(C)C (stereo not given in full)	30.6%	15.4%	22.8%	17.6%	-3.25%	29.9%
O=C(O)c1ccccc1C(=O)OCC1CCc2ccccc2C1 (stereo not given)	5.45%	26.8%	28.3%	33%	51.4%	9.2%
COC(=O)C(CC(=O)Nc1ccc(Cl)c(Cl)c1)C(=O)C(=O)Nc1ccc(Cl)c(Cl)c1 (stereo not given)	-36.2%	-15.6%	-34%	6.6%	-3.25%	-10.7%

Structure (SMILES)	growth inhibition [1]	growth inhibition [2]	growth inhibition [3]	growth inhibition [4]	growth inhibition [5]	growth inhibition [6]
NC(=S)SC1=NNC2(C(=O)N1)c1ccccc1-c1ccccc12	-11.6%	-33.6%	14.2%	-6.7%	5.7%	14.6%
CC/C(=C\c1ccccc1O)c1ccncc1	2.2%	-8.5%	2.5%	1.85%	23.1%	-0.65%
CCCCCC(=O)NC(=O)Nc1ccccc1OC	-13.6%	-1.05%	-4.35%	-24.1%	0.65%	-1.55%
CCCCNc1ccc2c(C)cc(=O)oc2c1	-22.9%	-30.6%	-16.9%	0.7%	-21.4%	-17.4%
Cc1cccc(C(C)C)c1NC(=O)C(=O)CC(=O)c1c(C)n([O-])c2ccccc2[n+]1=O	-7.2%	9.45%	-10%	12.2%	-13.1%	-16.2%
O=COC(Cc1ccccc1)c1ccc2c(c1)OCO2 (stereo not given)	32.2%	-5.2%	1.6%	-7.2%	30.6%	-3.05%
Nc1nc(N)c(N=Nc2ccc(S(=O)(=O)NC(=O)c3ccccc3)cc2)c(=O)[nH]1	-8.4%	-4.3%	-6.9%	-9.35%	-2.55%	-8.9%
Oc1cc2nc3ccccc3nc2c2ccc(Br)cc12	-12.8%	-7.45%	7.7%	-44.6%	-17.7%	-14.1%
COc1cc(C(C#N)NNC(=O)c2ccccc2O)ccc1O (stereo not given)	34.4%	42.8%	44.7%	17.6%	66.2%	38%
CC(C)CCCC(C)C1CCC2C3CC([N+](=O)[O-])=C4CC(O[N+](=O)[O-])CCC4(C)C3CCC12C (stereo not given)	50.4%	20.1%	37.1%	23.6%	1.95%	20.2%
Brc1ccc(Br)s1	-11.2%	-0.1%	-20.4%	-38.3%	7.5%	0.4%
CC(Nc1cnccn1)Nc1cnccn1	-3.1%	-3.55%	-0.4%	-23.4%	-5.2%	1.05%
O=C(CC(=O)c1ccc(-c2ccc(C(=O)CC(=O)c3ccccc3)cc2)cc1)c1ccccc1	-16.4%	-11%	-20.4%	-34.4%	-1.8%	-10.7%
Cc1cccc[n+]1C1CCc2ccccc2C1=O (stereo not given)	1.5%	10.7%	17.4%	-23.1%	-21.3%	4%
COc1cc(CC2COC(=O)C2Cc2ccc(O)c(OC)c2)ccc1O (stereo not given)	-4.85%	12.1%	0.35%	-15.8%	22.4%	6.4%
O=C1c2ccccc2C(=O)N1CCc1ncc(-c2ccccc2)[nH]1	-16.4%	7.85%	-16.1%	12.4%	1.1%	1.9%
COC1C(=O)CCC2(CO2)C1(O)C1(C)OC1CC=C(C)C (stereo not given)	-22.9%	-34.4%	-31.6%	-5.2%	-28.2%	-25.8%
CCC(C)C(C)(O)CC (stereo not given)	-2.6%	-28.9%	-21.8%	4.1%	-8.8%	-4.8%
COC(=O)C1(O)C(=O)NC2=C1C(=O)c1ccccc1C2=O (stereo not given)	9.75%	5.8%	8.05%	-8.7%	28.9%	13.8%
[O-][n+]1cc(N=Nc2ccc(Cl)cc2)nn1-c1ccc(Cl)cc1	-11.6%	-33.8%	-8.5%	9.85%	-1.1%	-14.3%
